Source: PubChem (National Center for Advancing Translational Sciences (NCATS))
TRPML1 inh: human mucolipin-1 channel inhibition; Q9GZU1; TRPML1-inducible cells, Ca2+ dye fluorescence, FDSS; hits give low values; inhibition of EC80 agonist-evoked calcium signal; activity change, negative = inhibition, % (no concentration beside the values); hit rate 0.02% among 390,000; in the data active means activity change below about -50%; inconclusive means between about -30% and that limit;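 further: stimulus is agonist 54-4 at its EC80 concentration; on the % scale 0 is the no-effect control and ±100 the full control effect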
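Calcium fluorescence in TRPML1-DL cells induced overnight with Tet: a 110 s read after compound pin addition, then a 110 s antagonist read after challenge with 54-4 at 4 uM final (EC80).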
TRPV1 agonist: agonists of human vanilloid receptor 1 (TRPV1) | TRPV1-expressing cells, Fluo-8 calcium influx, agonist mode | hit rate 0.19% among 320,000 | Q8NER1 | activation, % at 8.33 µM; in the data active means activation above about 80%; inconclusive means between about 30% and that limit; further: 0% is about no effect
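TRPV1-expressing cells were cultured overnight at 35.5C and loaded with Fluo-8 calcium dye for 40 to 90 min at room temperature. After a 10 s baseline, compound was added and calcium influx was read kinetically for 3 min (ex 480/em 520 nm).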
TRPML1 ag: activates the human TRPML1 channel; TRPML1-expressing cells, Ca2+ dye fluorescence, FDSS; hit rate 0.12% among 410,000; activation, % (no concentration beside the values); in the data active means activation above about 50%; inconclusive means mostly about 30% to 49%; further: 0% is about no effect
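Tet-induced TRPML1-DL cells, 1,500 per well, cultured overnight, were loaded with a no-wash Ca2+ dye for 45–90 min. Calcium fluorescence was recorded on the FDSS for 110 s after compound addition, before the EC80 agonist (4 uM 54-4) was added.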
KCNH2 WT inh: blocks the wildtype human KCNH2 potassium channel. hit rate 0.37% among 340,000. activity change, % at 1.84 µM. U2OS, BacMam KCNH2, thallium flux FluxOr; hits give low values. AID 720551. Q12809;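 active means maximum activity change below -70%; inconclusive means maximum activity change between -70% and -50%; inactive means maximum activity change above -50%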; further: on the % scale 0 is the no-effect control and ±100 the full control effect
Target sequence (Q12809 whole entry, looked up): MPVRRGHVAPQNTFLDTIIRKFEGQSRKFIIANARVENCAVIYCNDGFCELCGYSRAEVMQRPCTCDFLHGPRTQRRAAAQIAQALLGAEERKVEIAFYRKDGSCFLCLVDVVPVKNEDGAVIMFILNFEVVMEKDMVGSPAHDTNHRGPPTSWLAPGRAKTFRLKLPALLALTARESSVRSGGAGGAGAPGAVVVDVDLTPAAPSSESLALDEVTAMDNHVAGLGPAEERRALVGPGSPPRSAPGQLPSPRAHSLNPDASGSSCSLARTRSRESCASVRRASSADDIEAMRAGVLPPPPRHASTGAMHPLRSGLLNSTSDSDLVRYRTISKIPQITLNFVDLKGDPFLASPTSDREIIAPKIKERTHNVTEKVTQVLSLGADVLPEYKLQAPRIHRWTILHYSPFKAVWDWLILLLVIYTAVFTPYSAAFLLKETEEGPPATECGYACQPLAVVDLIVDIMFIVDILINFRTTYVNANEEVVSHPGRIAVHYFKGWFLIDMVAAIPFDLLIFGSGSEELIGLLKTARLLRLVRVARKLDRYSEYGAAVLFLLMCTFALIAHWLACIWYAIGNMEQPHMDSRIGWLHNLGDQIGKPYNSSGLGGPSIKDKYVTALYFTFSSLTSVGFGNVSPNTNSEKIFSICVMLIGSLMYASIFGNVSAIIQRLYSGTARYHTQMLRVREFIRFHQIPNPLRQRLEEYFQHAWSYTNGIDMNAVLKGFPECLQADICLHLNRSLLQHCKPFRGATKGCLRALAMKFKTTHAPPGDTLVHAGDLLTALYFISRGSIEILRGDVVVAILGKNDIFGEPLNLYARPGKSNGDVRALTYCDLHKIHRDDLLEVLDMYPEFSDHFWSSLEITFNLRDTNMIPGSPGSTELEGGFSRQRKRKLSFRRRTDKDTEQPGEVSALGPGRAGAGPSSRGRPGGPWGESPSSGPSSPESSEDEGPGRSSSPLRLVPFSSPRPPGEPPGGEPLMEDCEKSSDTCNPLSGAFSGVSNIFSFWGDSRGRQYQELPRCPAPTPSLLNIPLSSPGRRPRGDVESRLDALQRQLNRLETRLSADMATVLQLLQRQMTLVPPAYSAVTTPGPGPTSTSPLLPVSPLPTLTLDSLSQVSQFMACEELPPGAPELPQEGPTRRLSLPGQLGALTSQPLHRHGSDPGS
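U2OS cells transduced with wild-type KCNH2 virus are loaded with FluxOr dye for 45 min, and thallium flux is measured in kinetic reads before and after stimulation buffer. Rate constants are normalized to DMSO controls.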
TRPV1 potentiator: potentiators of human vanilloid receptor 1 (TRPV1) | hit rate 0.02% among 320,000 | Q8NER1 | TRPV1-expressing cells, Fluo-8 calcium influx, capsaicin EC20 potentiation | potentiation, % at 8.33 µM; in the data active means potentiation above about 80%; inconclusive means between about 30% and that limit; further: 0% is about no effect
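Cells expressing TRPV1 were dye-loaded with Fluo-8 and read kinetically: 10 s baseline, 3 min after compound (agonist portion), then 2 min after EC20 capsaicin (allosteric enhancer portion). Calcium-bound dye fluorescence at 480/520 nm.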
KCNH2 3.1 block: blocks the human KCNH2 3.1 channel isoform | U2OS KCNH2 3.1, thallium flux FluxOr; hits give low values | activity change, % (tested at about 1.8 µM) | hit rate 0.95% among 340,000;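 active means maximum activity change below -70%; inconclusive means maximum activity change from -70% to -50%; inactive means maximum activity change above -50%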;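 further: thallium influx rate constant from kinetic fluorescence after stimulation buffer; on the % scale 0 is the no-effect control and ±100 the full control effect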
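Thallium flux read-out: FluxOr dye with Red40 quencher in HBSS/HEPES, 45 min at RT. Rate constants from kinetic reads were normalized to positive and negative DMSO controls. Cells: U2OS virally expressing the 3.1 isoform.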
* = called active by the depositor; ? = inconclusive; . = not tested or not shown. Most compounds without a hit are left out; they make up all but 1.3% or so of the library.

SMILES | TRPML1 inh | TRPV1 agonist | TRPML1 ag | KCNH2 WT inh | TRPV1 potentiator | KCNH2 3.1 block
C=C(Br)COC(c1ccco1)[C@H](Cc1ccccc1)NC(=O)OC(C)(C)C (some centres not stated) | . | . | 3 | . | . | .
CN(C)c1ccc(CNC(=O)CN2C(=O)CCn3nc(-c4cn(C)c5ccccc45)cc32)cc1 | -3 | . | 0 | . | . | .
CCc1ccc(C(=O)C[N+]2(C)CCOCC2)cc1 | . | . | 0 | . | . | .
CC(=O)Nc1ccc(S(=O)(=O)NCCC(=O)OCc2nnc(-c3ccccc3)o2)cc1 | -9 | -5 | 1 | -2 | ? | 4
CCCCCOc1ccc(C(=O)N(Cc2ccccc2)C2CCS(=O)(=O)C2)cc1 (configuration not stated) | 3 | . | 3 | . | . | .
CCN(CC)c1ccc(NC(=O)CN2CCN(CC(=O)Nc3ccc(F)cc3)CC2)cc1 | 7 | 6 | -1 | -75* | 1 | -101*
COc1ccc(Cl)cc1NC(=O)CN(C)C(=O)CN1C(=O)NC(C)(c2ccc3ccccc3c2)C1=O (configuration not stated) | 31 | . | 3 | -7 | . | -89*
O=C(/C=C/c1ccc(Cl)cc1)Nc1ccc(N2CCCCC2)cc1 | 3 | 6 | 1 | 8 | -23 | 26
CC(=O)Nc1ccc(NC(=O)C/C(C)=N/NC(=O)C(=O)Nc2ccc(C)c(Cl)c2)cc1 | 14 | 1 | -1 | -1 | -2 | -84*
Cc1ccc(-n2ncc(C(=O)N3CCN(c4cccc(C)c4)C(C)C3)c2C2CCN(C(=O)OC(C)(C)C)CC2)cc1 (configuration not stated) | -28 | . | 73* | . | . | .
N#C/C(=C\c1ccccc1Br)C(=O)NC1CC1 | -2 | 8 | 0 | 0 | -6 | -195*
Cc1ccc(/C=C/C(=O)NCCCN2CCN(CCCNC(=O)/C=C/c3ccc(C)cc3)CC2)cc1 | 8 | -4 | 0 | -119* | 0 | -122*
CCN(CCN(C)Cl)/[N+]([O-])=N/Oc1ccc([N+](=O)[O-])cc1[N+](=O)[O-] | -21 | . | 1 | . | . | .
O=c1oc2ccc3ccccc3c2cc1-c1nnc(Nc2ccccc2F)s1 | 0 | . | 0 | . | . | .
CCOC(=O)c1nn(-c2ccccc2)c2nnc(Cc3ccc(Cl)cc3)c(=O)n12 | 7 | 22 | 1 | 2 | 10 | -2
CCC(=O)c1ccccc1OCCCN1CCC(Cc2ccccc2)CC1 | 9 | 4 | 1 | -131* | -6 | -100*
CN(C)c1ccc(/C=C2\C=Cc3ccccc32)cc1Cl | . | . | -1 | . | . | .
CCCN1CCC(N(CCc2ccccc2)Cc2ccccc2)CC1 | 23 | -3 | -1 | -20 | -10 | -75*
CN1C[C@@H]2C(c3ccc(C(F)(F)F)cc3)C3(c4ccc(C#N)cc4)CC2(C3)[C@H]1c1ccccc1 (some centres not stated) | 3 | -1 | 2 | -102* | -12 | -92*
COC(=O)c1cccc(NC(=O)Nc2ccc(Cl)c(Cl)c2)c1 | 27 | 3 | 0 | 13 | -35 | -2
CN(C)CCN(Cc1ccco1)C(=O)c1oc2ccccc2c1NC(=O)COc1ccccc1 | 29 | 18 | 1 | -33 | -9 | -95*
COc1ccc(-c2cc(C(=O)Nc3c(Cl)cccc3Cl)no2)cc1OC | 23 | . | 0 | . | . | .
Cn1cc(S(=O)(=O)NCCc2ccccc2)c(=O)n(C)c1=O | -6 | -2 | 1 | 0 | -2 | 23
COc1cccc(CNC(=O)c2cc3c(=O)n(Cc4cccnc4)ccc3nc2C)c1 | -18 | . | 1 | . | . | .
Cc1nn(Cc2ccc([N+](=O)[O-])cc2)c(=O)n1-c1ccc(Cl)cc1 | 1 | ? | -1 | 3 | -13 | -78*
SMILES | TRPML1 inh | TRPV1 agonist | TRPML1 ag | KCNH2 WT inh | TRPV1 potentiator | KCNH2 3.1 block
CCOc1ccc(-n2c(-c3ccc(Br)cc3)c[n+]3c2CCCCC3)cc1 | 7 | 0 | -1 | -81* | 28 | -85*
CCC1NC(=S)NC(C)=C1C(=O)c1ccccc1 (configuration not stated) | 0 | -3 | -1 | 2 | 10 | -116*
COc1ccc(-c2noc(CSc3nnc(Cc4ccccc4)n3-c3ccc(Cl)cc3)n2)cc1 | 11 | 0 | 4 | -4 | -4 | -8
CCC1C(=O)CC(c2ccc([N+](=O)[O-])cc2)NC1c1ccc([N+](=O)[O-])cc1 (configuration not stated) | 9 | 0 | 1 | -14 | -5 | -79*
Oc1ccc2ccccc2c1CN1CCN(C/C=C/c2ccccc2)CC1 | 19 | 3 | 2 | 33 | 0 | -80*
COc1ccc2c(CNCCc3ccc(SC)cc3)c(C(=O)O)n(Cc3ccc(F)cc3)c2c1 | -9 | . | 3 | . | . | .
O=C(C[n+]1ccccc1Cl)c1ccc(F)cc1 | . | . | 0 | . | . | .
Cn1nccc1C(=O)NC1CCCc2c1cnn2-c1ccc(C(C)(C)C)cc1 (configuration not stated) | 34 | 81* | 0 | 0 | 4 | 22
N#C/C(=C/c1cn(-c2ccccc2)nc1-c1cccc(OCc2ccc(F)cc2)c1)C(=O)NCCCn1ccnc1 | -7 | ? | 1 | -25 | -4 | -92*
Cc1c(OCC(=O)N2CCC(C(N)=O)CC2)ccc2c1oc(=O)c1ccccc12 | . | 91* | . | -2 | 7 | 4
Cc1cc(C)cc(NC(=O)C2CCCN(S(=O)(=O)c3cccc4nsnc34)C2)c1 (configuration not stated) | -4 | . | 0 | . | . | .
COC(=O)c1sc(-c2ccccc2)cc1NC(=O)Nc1ccc(F)cc1 | -10 | . | 0 | . | . | .
O=c1[nH]c(=S)[nH]c2nc(-c3ccccc3)cnc12 | 33 | . | 7 | 5 | . | 9
OCC1(CCCc2ccccc2)CCN(Cc2cc(F)ccc2F)CC1 | 6 | 7 | -1 | 11 | -3 | -16
CSc1ccccc1NC(=O)COc1ccc(Cl)cc1C | -3 | 8 | 0 | 1 | 4 | -2
C[N+]1(CC(=O)c2ccc3ccccc3c2)CCOCC1 | . | . | -1 | . | . | .
CC(C)/C=C1\CC/C(=C\c2ccc(N(C)C)cc2)C1=O | -24 | ? | 64* | -34 | 3 | -79*
Cn1cc(C(=O)c2ccc(Cl)cc2Cl)cc1C(=O)N/N=C(\N)COc1ccc(F)cc1 | 22 | 1 | 2 | 3 | 9 | -32
CCc1ccc2nc(N(CCN(C)C)C(=O)/C=C/c3cccs3)sc2c1 | -10 | 1 | 0 | -43 | -20 | -127*
O=S(=O)(c1ccc(Cl)cc1)N1CCN(c2nc(-c3ccccc3)nc3ccccc23)CC1 | . | . | -1 | . | . | .
CC(=O)Nc1ccc(/C=C/C(=O)c2ccc(-n3nncc3-c3ccccc3)cc2)cc1 | . | . | 0 | . | . | .
CCN(CC(=O)Nc1ccc(OC)cc1)C(=O)CCS(=O)(=O)c1ccc(C)cc1 | 12 | -2 | 0 | -8 | 3 | -13
